# Statin myotox sup = protects C2C12 myotubes from simvastatin toxicity. 330,000 compounds, 0.78% hits. AID 602340. ATP luminescence, 48 h; scaled: DMSO 0, geranylgeraniol control 100. rescue of ATP level, % at 7.49 µM;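 active = mean ATP rescue above about 67%, or every replicate alone reaching that limit, limit read from the data, passing the limit was not always enough; inconclusive = no clear call, values can overlap the other calls; inactive = mean under the limit and some replicate under it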;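 also: myotubes were challenged with 10 µM simvastatin during compound exposure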
# Wnt bcat act = activators of Wnt/beta-catenin signaling | Wnt/beta-catenin reporter cell assay, activator, plate reader | 300,000 compounds, 1.2% hits | activation, % at 9.35 µM | AID 743398; in the data active = activation above about 30%, passing the limit was not always enough; inconclusive = no clear call, values can overlap the other calls;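 also: 0% = neutral control wells and 100% = positive control wells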
# esBAF inh = inhibitors of esBAF chromatin remodeling in mouse ES cells; Bmi1-luciferase knock-in reporter, 24 h; 100% = twice the neutral-well signal; reporter increase, % at 12.5 µM; 350,000 compounds, 2% hits; AID 602393; in the data active = activation above about 40%; inconclusive = no clear call, values can overlap the other calls;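 also: 0% = median of the plate's neutral control wells and 100% = double that signal; a rise in the Bmi1 reporter signal indicates esBAF inhibition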
# MITF act = MITF TRPM1 promoter activation in melanoma cells; activation, % at 12.5 µM; SK-MEL-5 TRPM1-promoter luciferase, 24 h; % of positive control, neutral wells = 0; AID 588334; 300,000 compounds, 0.75% hits;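 active = mean activation of at least 80% with every replicate also reaching 80%; inconclusive = mean reaches 80% but some replicate falls short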;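 also: 0% = neutral control wells and 100% = parthenolide positive control wells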
# LMP1 NFkB inh = Epstein-Barr LMP1 NF-kappaB reporter inhibition | LMP1-induced NF-kappaB luciferase reporter cells, luminescence | inhibition, % at 12.5 µM | 350,000 compounds, 0.69% hits; in the data active = inhibition above about 41%; inconclusive = no clear call, values can overlap the other calls;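 also: 0% = neutral control wells and 100% = reference inhibitor control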
# TRPM1 prom inh = inhibitors of MITF-driven TRPM1 promoter in melanoma cells | SK-MEL-5 TRPM1 promoter luciferase, 24 h | inhibition, % at 12.5 µM | 330,000 compounds, 0.83% hits;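 active = mean inhibition across replicates of 60% or more, whatever share of single replicates reaches that level; inconclusive = some that reach 60%, reason not given; inactive = mean inhibition across replicates below 60%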
# The depositor's hits bear a star; ? = inconclusive; / = no result shown. Shown are actives, neighbours in structure and some others; about 4% of the full set was active somewhere.
SMILES,Statin myotox sup,Wnt bcat act,esBAF inh,MITF act,LMP1 NFkB inh,TRPM1 prom inh
COc1cccc(C2=CC(=O)C[C@H](c3ccc4c(c3)OCO4)C2)c1OC,21,/,43*,57,2,-52
CCCn1c(C)cc(C(=O)Cn2nnc3ccccc3c2=O)c1C,/,46*,/,67,-27,-73
CN1CN(C)c2cccc3cccc1c23,/,6,/,-18,13,16
Cc1ccc2c(c1)Sc1c(ccc3ccccc13)N2,3,46*,51*,8,-145,-7
O=C(N/N=C/c1ccccc1[N+](=O)[O-])c1cccs1,/,45*,/,/,-11,-48
CC1(C)CCC(=O)N(c2ccc(OC(F)(F)F)cc2)C1=O,12,-1,-16,-2,-5,2
CCOC(=O)c1c(C)oc2c1c(C=NCc1ccccn1)c(O)c1ccccc12,/,7,/,-32,2,30
O=C(Nc1nc(-c2ccccc2)cs1)c1ccccc1NS(=O)(=O)c1ccc(F)cc1,/,-25,/,-69,?,69*
N/C(=N\N=Cc1ccc2c(c1)OCO2)NN=Cc1ccc2c(c1)OCO2,-7,11,20,-65,-15,66*
COC(=O)c1cc(-c2ccc(OC)cc2)on1,2,-3,-8,13,2,-14
O=C(O)c1cc(N/N=C/c2ccc(N3CCOCC3)cc2)ccc1Cl,8,37*,13,-47,16,49
Cc1ccc2cc(NC(=O)c3cccc(F)c3)ccc2n1,-8,50*,16,/,-30,-76
C[C@@H]1CN([C@@H](C)CO)C(=O)c2cc(NC(=O)Cc3cn(C)c4ccccc34)ccc2O[C@H]1CN(C)S(=O)(=O)c1cccs1,111*,/,0,/,/,/
CCN(CC)C1CCCCC1NS(=O)(=O)c1ccc(Cl)cc1 (stereo unspecified),-6,16,-1,13,52*,-12
Cc1ccc(NC(=S)NC(=O)C2CCCC2)c(Br)c1,-62,53*,67*,97*,-57,-97
COc1ccc2oc(=Nc3ccccc3)c(-c3nc4ccccc4[nH]3)cc2c1,/,44*,/,12,-31,-11
O=C(Nc1ccccc1F)c1ccc2ncsc2c1,2,17,57*,64,-24,-64
CCCCN1CCc2c([nH]c3ccccc23)C1=O,-16,/,69*,75,16,-77
CCCC(=O)N1CCN(c2ccc(NC(=O)c3ccc(Br)o3)cc2)CC1,-15,/,8,23,7,-19
O=C(Nc1ccc(N2CCN(C(=O)c3ccc(Cl)cc3)CC2)cc1)c1ccc([N+](=O)[O-])o1,/,0,/,-88,-69,90*
Cc1ccc(NC(=S)Nc2cc(-c3ccccc3)[nH]n2)cc1Cl,-6,-2,5,2,-11,-5
COc1ccc(NC(=O)C2CC(=O)N(c3ccccc3Cl)C2)c(OC)c1 (stereo unspecified),/,-2,/,-1,-4,0
O=C(NCc1ccccc1Cl)C1CCN(S(=O)(=O)N2CCCCC2)CC1,-13,0,7,-2,-4,1
COc1cc(-c2nc(-c3ccc(Br)o3)no2)cc(OC)c1OC,-1,-2,23,/,-5,/
N/C(=N\C(=S)Nc1ccccc1)c1ccccc1,-24,42*,82*,?,-53,-145
SMILES,Statin myotox sup,Wnt bcat act,esBAF inh,MITF act,LMP1 NFkB inh,TRPM1 prom inh
O=c1oc(CCCO)cc2ccc(C#Cc3cccnc3)cc12,-16,22,30,46,-6,-48
COc1cccc(/C=C/C(=O)NNC(=O)c2ccccc2)c1OC,/,34*,/,16,-2,-18
Cc1ccccc1-c1nnc(-c2ccccc2C)o1,/,47*,/,58,-36,-59
Cc1c(Cl)cccc1NC(=S)NC(=O)c1ccccc1,-14,0,60*,/,-14,/
O=c1[nH]cnc2c1ncn2[C@@H]1O[C@H](CO)[C@@H](O)[C@H]1O,-3,-28,-1,-9,80*,9
O=C(NC1CCN(S(=O)(=O)c2cccc([N+](=O)[O-])c2)CC1)C1CCCCC1,1,-3,-9,3,-2,-2
O=C(COC(=O)C1CC2C=CC1C2)NCc1ccc(F)cc1 (stereo unspecified),/,-3,/,12,-10,-5
COc1ccc(NC(=O)NC(=O)c2ccccc2)cc1,1,52*,37,/,-19,-61
O=C(C=C=Nc1ccccc1)C(=O)N=C=Cc1ccccc1,26,26,-75,-83,-10,82*
COc1cccc(C(=O)OCn2nnc3ccccc3c2=O)c1OC,-4,0,-2,0,53*,1
CN(C)c1ccc(C(=O)N2CCCC(N3CCN(Cc4ccc5c(c4)OCO5)CC3)C2)cc1 (stereo unspecified),-2,-1,-2,5,3,-4
COc1ccc(N=CC2=C(O)c3ccccc3C2=O)cc1,/,-13,/,-32,37,30
CCN(CC)S(=O)(=O)c1ccc(NC(=S)NC(=O)CC(C)C)cc1,/,7,/,14,-16,-17
COc1ccc(C)cc1COC(=O)c1[nH]c(C)c(C(C)=O)c1C,-10,-2,10,4,0,-3
Cc1ccccc1NS(=O)(=O)c1cccc(-c2nnc(-c3ccccc3)o2)c1,2,/,0,/,2,5
On1onc2c3cc(-c4ccccc4)nc3ccc21,-149,39*,-62,-14,31,16
Cc1cccc(-n2ncc3c(NCc4ccco4)ncnc32)c1,-80,/,82*,47,14,-40
CCN(c1ccccc1)S(=O)(=O)c1ccc(C(=O)N2CCCC(C(F)(F)F)C2)cc1 (stereo unspecified),-13,-1,-9,-6,-8,6
Cc1ccnc(NC(=O)CNC(=O)COc2ccccc2)c1,4,38*,74*,90*,-46,-87
Nc1nonc1-n1nnc(C(=O)N/N=C/c2ccc(OCc3cccc(Cl)c3)cc2)c1CN1CCCCC1,/,20,/,106*,0,-113
CCOC(=O)CN1CCC(c2cc(-c3ccc(Cl)cc3)n[nH]2)CC1,4,1,0,/,15,-6
CCCC(=O)Nc1ccccc1NC(=O)c1ccc2c(c1)OCO2,2,1,-1,-2,78*,3
CC(=O)c1ccc(Nc2ccc(-c3ccccc3F)nn2)cc1,12,31*,?,73,-18,-75
COc1ccc(-n2cnc3sc(-c4ccccc4)cc3c2=O)cc1,-24,/,34,124*,-35,-138
Cc1ccc(C(=O)CC(SCC(=O)O)c2ccc([N+](=O)[O-])cc2)cc1 (stereo unspecified),/,90*,/,14,8,-9
CC(C)[C@H](NC(=O)c1ccccc1)C(=O)OCC(=O)NCCc1ccc(F)cc1,/,-3,/,-10,-5,6
COc1ccc([C@H]2N[C@]3(CCCN(Cc4ccco4)C3=O)[C@H]3C(=O)N(Cc4ccccc4)C(=O)[C@@H]23)cc1,3,-2,-4,/,46*,/
Cc1cc(NC(=O)c2c(Cl)cccc2Cl)no1,/,0,/,7,5,-5

# Source: PubChem (Broad Institute)
